From article PMC11062922 (Nature Chemical Biology, 2023)

What was measured:
Design in all cases: species or system human, MV4-11 + K-562 + COLO205 + SK-N-BE2 + OVCAR-8
Conditions in all cases: read-out: apparent Kd; compound concentrations:100 nM and 1000 nM (sheet 'Samples'); n = 1
[1] = test system: CDC42
[2] = test system: CSNK2A1;CSNK2A3
[3] = test system: CSNK2A2
[4] = test system: NQO2
[5] = test system: PRKD2
[6] = test system: PRKD3
[7] = test system: CDK16
[8] = test system: CDK2
[9] = test system: CDK9
[10] = test system: CLK1
[11] = test system: CLK2
[12] = test system: CLK4
[13] = test system: GSK3A
[14] = test system: GSK3B
[15] = test system: ICK
[16] = test system: NUAK2
[17] = test system: PRKCA
[18] = test system: PRKCB
[19] = test system: PRKCD
[20] = test system: PRKCI
[21] = test system: PRKCQ
[22] = test system: RPS6KA3
[23] = test system: RPS6KA6
[24] = test system: RPS6KB1
[25] = test system: SLK
[26] = test system: STK26
[27] = test system: VDAC3
[28] = test system: MELK
[29] = test system: MYLK3
[30] = test system: NUAK1
[31] = test system: PRKAG1

Cc1cccc(-c2nc(Nc3cccc(C(N)=O)c3)c3ccccc3n2)n1 [GW876019X]
potency estimated from few doses [1]: 2080 nM | potency estimated from few doses [2]: 1510 nM | potency estimated from few doses [3]: 2230 nM | potency estimated from few doses [4]: 1160 nM | potency estimated from few doses [5]: 739 nM | potency estimated from few doses [6]: 1510 nM

Cn1cc(C2=C(c3cn(CCCSC(=N)N)c4ccccc34)C(=O)NC2=O)c2ccccc21 [RO0318220-000]
potency estimated from few doses [7]: 1720 nM | potency estimated from few doses [8]: 1070 nM | potency estimated from few doses [9]: 694 nM | potency estimated from few doses [10]: 785 nM | potency estimated from few doses [11]: 434 nM | potency estimated from few doses [12]: 1430 nM | potency estimated from few doses [13]: 158 nM | potency estimated from few doses [14]: 183 nM | potency estimated from few doses [15]: 1720 nM | potency estimated from few doses [16]: 1420 nM | potency estimated from few doses [17]: 41.5 nM | potency estimated from few doses [18]: 105 nM | potency estimated from few doses [19]: 58.4 nM | potency estimated from few doses [20]: 2280 nM | potency estimated from few doses [21]: 121 nM | potency estimated from few doses [22]: 1300 nM | potency estimated from few doses [23]: 33.8 nM | potency estimated from few doses [24]: 419 nM | potency estimated from few doses [25]: 2100 nM | potency estimated from few doses [26]: 1480 nM | potency estimated from few doses [27]: 2310 nM

NS(=O)(=O)c1ccc(N/N=C2\C(=O)Nc3ccc(C(=O)NCCc4c[nH]cn4)cc32)cc1 [GW300660X]
potency estimated from few doses [7]: 1010 nM | potency estimated from few doses [12]: 1230 nM | potency estimated from few doses [2]: 2310 nM | potency estimated from few doses [3]: 1970 nM | potency estimated from few doses [13]: 1220 nM | potency estimated from few doses [28]: 2180 nM | potency estimated from few doses [29]: 735 nM | potency estimated from few doses [30]: 1450 nM | potency estimated from few doses [31]: 1480 nM
